Experimental data published in PubChem BioAssay (Tox21).
Values without a mark were called inactive. Results filed as inconclusive are left out. Where a call stands in place of a potency, no number is given. The source made the active and inactive calls. Unless noted, calls come from the whole dose curve.

How the values were obtained:
[1] = target: Acetylcholinesterase (Homo sapiens) (UniProt P22303); assay: Acetylcholinesterase (AChE) small molecule antagonists: colormetric cell-based qHTS assay (AID 1347395); settings: SH-SY5Y cells AChE activity, colorimetric (Ellman); series mostly up to 115 µM; note: nearly all actives have a fitted effect of over 30% in size; note: potency is the fitted concentration of half-maximal effect
Summary of the method: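 Cells (SH-SY5Y, 2,000 per well) are seeded and left overnight at 37 C. Compound is added for 30 min, then DTNB and acetylthiocholine for a further 90 min at 37 C before absorbance-based thiocholine detection.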

[2] = target: Acetylcholinesterase (Homo sapiens) (UniProt P22303); assay: Acetylcholinesterase (AChE) small molecule antagonists: enzyme-based qHTS assay (AID 1347397); settings: Potency: AChE enzyme activity inhibition; outcome: AChE enzyme activity inhibition; series mostly up to 115 µM; note: nearly all actives have a fitted effect of over 55% in size; note: potency is the fitted concentration of half-maximal effect
Summary of the method: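 rhAChE 50 mU/mL (dispensed) + cpd or DMSO, 30 min RT; add DTNB/acetylthiocholine cocktail, 10 min RT; colorimetric thiocholine readout. qHTS, 1536-well format.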

[3] = target: Acetylcholinesterase (Homo sapiens) (UniProt P22303); assay: Acetylcholinesterase (AChE) small molecule antagonists: enzyme-based qHTS assay with human liver microsomes (AID 1347399); settings: Potency: qHTS inhibition; outcome: qHTS inhibition; series mostly up to 115 µM; note: nearly all actives have a fitted effect of over 60% in size
Summary of the method: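 Recombinant human AChE (50 mU/mL in the enzyme mix) and human liver microsomes (0.25 mg/mL final) were preincubated with compound and NADPH (0.25 mg/mL final) for 30 min at 37 C. Acetylthiocholine/DTNB was then added; thiocholine was read colorimetrically after 10 min at room temperature.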

[4] = target: Acetylcholinesterase (Homo sapiens) (UniProt P22303); assay: Acetylcholinesterase (AChE) small molecule antagonists: fluorescence cell-based qHTS assay (AID 1347398); settings: SH-SY5Y cells; Potency: AChE activity; outcome: AChE activity; series mostly up to 115 µM; note: nearly all actives have a fitted effect of over 50% in size; note: potency is the fitted concentration of half-maximal effect
Summary of the method: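 Read-out is Thiolite Green fluorescence at Ex/Em = 490/520 nm, formed by reaction with thiocholine released when cellular AChE in SH-SY5Y cells hydrolyzes acetylthiocholine. Compounds were preincubated 30 min at 37 C before substrate.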

[5] = target: Aryl hydrocarbon receptor (Homo sapiens) (UniProt P35869); assay: qHTS assay to identify small molecule that activate the aryl hydrocarbon receptor (AhR) signaling pathway (AID 743085; active = well fitted activation curve with a large enough effect in the repeat runs;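 note: HG2L7.5c1 human HepG2 liver cells with stably integrated DRE-driven firefly reporter; nearly all actives have a fitted effect of over 15% in size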); settings: HepG2 AhR-luc (HG2L7.5c1), luciferase, 24 h; series mostly up to 70.3 µM
Summary of the method: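 Compounds were tested in HepG2 hepatocellular carcinoma cells harbouring a stably integrated luciferase gene under control of 20 DREs. Increased reporter signal after 24 h treatment at 37C was taken as AhR activation.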

Chain of Acetylcholinesterase (Homo sapiens) (P22303 whole entry, looked up): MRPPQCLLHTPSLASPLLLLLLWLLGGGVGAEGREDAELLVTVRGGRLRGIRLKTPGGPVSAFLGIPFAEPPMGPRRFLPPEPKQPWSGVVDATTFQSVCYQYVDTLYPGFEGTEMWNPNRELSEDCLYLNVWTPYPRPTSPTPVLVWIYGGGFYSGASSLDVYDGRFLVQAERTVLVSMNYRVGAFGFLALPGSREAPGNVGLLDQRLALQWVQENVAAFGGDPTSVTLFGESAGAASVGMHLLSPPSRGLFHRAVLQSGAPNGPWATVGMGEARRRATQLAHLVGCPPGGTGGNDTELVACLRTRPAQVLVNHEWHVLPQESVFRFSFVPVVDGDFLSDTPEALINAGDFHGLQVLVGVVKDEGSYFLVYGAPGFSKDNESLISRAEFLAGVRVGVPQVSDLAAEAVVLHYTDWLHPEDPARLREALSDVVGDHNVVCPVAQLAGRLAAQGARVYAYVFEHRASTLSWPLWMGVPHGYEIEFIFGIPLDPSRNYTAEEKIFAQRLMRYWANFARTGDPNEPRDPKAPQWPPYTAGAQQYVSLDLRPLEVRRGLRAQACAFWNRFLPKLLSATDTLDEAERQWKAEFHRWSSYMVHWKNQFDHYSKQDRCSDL
Chain of Aryl hydrocarbon receptor (Homo sapiens) (P35869 whole entry, looked up): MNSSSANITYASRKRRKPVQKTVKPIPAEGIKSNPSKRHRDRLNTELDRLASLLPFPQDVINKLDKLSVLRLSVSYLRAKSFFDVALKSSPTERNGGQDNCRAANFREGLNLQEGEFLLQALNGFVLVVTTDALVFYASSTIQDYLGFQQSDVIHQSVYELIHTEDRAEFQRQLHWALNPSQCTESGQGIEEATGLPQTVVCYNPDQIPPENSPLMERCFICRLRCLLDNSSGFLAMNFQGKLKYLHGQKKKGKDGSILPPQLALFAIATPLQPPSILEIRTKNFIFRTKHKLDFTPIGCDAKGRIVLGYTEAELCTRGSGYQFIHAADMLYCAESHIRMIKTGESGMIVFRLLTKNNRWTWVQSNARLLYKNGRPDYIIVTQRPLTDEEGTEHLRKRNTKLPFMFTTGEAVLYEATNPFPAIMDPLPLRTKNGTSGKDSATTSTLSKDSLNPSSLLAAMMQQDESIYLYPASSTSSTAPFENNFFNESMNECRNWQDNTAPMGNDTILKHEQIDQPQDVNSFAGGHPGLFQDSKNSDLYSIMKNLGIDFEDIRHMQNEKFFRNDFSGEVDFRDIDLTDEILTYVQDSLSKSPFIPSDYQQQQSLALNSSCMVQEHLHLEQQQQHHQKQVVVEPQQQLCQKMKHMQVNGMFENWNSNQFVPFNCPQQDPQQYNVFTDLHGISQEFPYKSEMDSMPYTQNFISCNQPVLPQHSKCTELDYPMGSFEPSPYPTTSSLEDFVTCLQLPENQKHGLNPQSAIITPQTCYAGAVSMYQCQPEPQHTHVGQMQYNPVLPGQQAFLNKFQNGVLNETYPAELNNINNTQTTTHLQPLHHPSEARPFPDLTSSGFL

[O]=[Mo](=[O])=[O]
activity, negative = inhibition [1]: 2.74% [at 23.6 µM] | activity change, negative = inhibition [2]: 0.153% [at 23.6 µM] | activity change, negative = inhibition [3]: 0.081% [at 23.6 µM]

O=C(CCN1CCN2CCCC2C1)N1c2ccccc2Sc2ccc(Cl)cc21 (configuration not stated)
activity, negative = inhibition [1]: 0% [at 23.6 µM] | activity change, negative = inhibition [2]: 0.831% [at 23.6 µM] | activity change, negative = inhibition [3]: 1.34% [at 23.6 µM]

CCOc1ccc(C(=O)OCCN(CC)CC)cc1
Potency [1]: inactive | Potency [2]: inactive | Potency [3]: inactive

CCNC(=O)C1CC(C)CCC1C(C)C (configuration not stated)
Potency [1]: inactive | Potency [2]: inactive | Potency [3]: inactive

Oc1ccc(C2CNCCc3c2cc(O)c(O)c3Cl)cc1 (configuration not stated)
Potency [1]: inactive | Potency [2]: inactive | Potency [3]: inactive

Cc1ncc([C@@H](CCCCCCc2ccc3c(n2)NCCC3)CC(=O)O)cn1
Potency [1]: 56.4 µM (active) | Potency [2]: inactive | Potency [3]: inactive

Cc1ccc([N+](=O)[O-])cc1Cl
Potency [1]: inactive | Potency [2]: inactive | Potency [3]: inactive

O=C1Cc2cc(CCN3CCN(c4nsc5ccccc45)CC3)c(Cl)cc2N1
Potency [1]: inactive | Potency [2]: inactive | Potency [3]: inactive

Cc1ccc(O)c(O)c1
Potency [1]: inactive | Potency [2]: inactive | Potency [3]: inactive

CN1C(=O)OC(C)(C)C1=O
Potency [1]: inactive | Potency [2]: inactive | Potency [3]: inactive

CC(C(O)c1ccccc1)N(C)CCOC(c1ccccc1)c1ccccc1 (configuration not stated)
Potency [1]: inactive | Potency [2]: inactive | Potency [3]: inactive

CN1CCCC(CC2c3ccccc3Sc3ccccc32)C1 (configuration not stated)
Potency [1]: inactive | Potency [2]: inactive | Potency [3]: inactive

N#CSc1ccc(N)c([N+](=O)[O-])c1
Potency [1]: inactive | Potency [2]: inactive | Potency [3]: inactive

CN1CCN(Cc2cc(-c3ccc4[nH]c(=O)oc4c3)co2)[C@@H](c2ccc(F)cc2)C1
Potency [1]: inactive | Potency [2]: inactive | Potency [3]: inactive

Nc1cc(C(Cl)=C(Cl)Cl)c(S(N)(=O)=O)cc1S(N)(=O)=O
Potency [1]: inactive | Potency [2]: inactive | Potency [3]: inactive

C/C(=N\[Si](C)(C)C)O[Si](C)(C)C
Potency [1]: inactive | Potency [4]: inactive

COc1ccc(C(=O)NCc2ccc(OCCN(C)C)cc2)cc1OC
Potency [1]: 6.92 µM (active) | Potency [2]: 27.5 µM (active) | Potency [3]: inactive

C=CC1CC2C=CC1C2 (configuration not stated)
Potency [1]: inactive | Potency [4]: inactive | Potency [3]: inactive

COc1cc2c(Nc3ccc(Br)cc3F)ncnc2cc1OCC1CCN(C)CC1
Potency [1]: inactive | Potency [2]: inactive | Potency [3]: inactive

COc1cc(NC(C)CCCN)c2ncccc2c1 (configuration not stated)
Potency [1]: inactive | Potency [2]: inactive | Potency [3]: inactive

CCCCCCCCOC(=O)c1cc(O)c(O)c(O)c1
Potency [1]: inactive | Potency [4]: inactive

O=C(O)/C=C/c1ccc(O)c(O)c1
Potency [1]: inactive | Potency [4]: inactive

CCOc1ccc2ccccc2c1C(=O)N[C@@H]1C(=O)N2[C@@H]1SC(C)(C)[C@@H]2C(=O)O
Potency [1]: inactive | Potency [2]: inactive | Potency [3]: inactive

CNC(=O)c1ccccc1Sc1ccc2c(/C=C/c3ccccn3)n[nH]c2c1
Potency [1]: inactive | Potency [2]: inactive | Potency [3]: inactive

CN(C)[C@@H](CCOc1cccc2ccccc12)c1ccccc1
Potency [1]: inactive | Potency [2]: inactive | Potency [3]: inactive

Nc1c(NC/C=C\COc2cc(CN3CCCCC3)ccn2)c(=O)c1=O
Potency [1]: 13.5 µM (active) | activity change, negative = inhibition [4]: -23% [at 23.8 µM] | activity change, negative = inhibition [3]: 0.669% [at 23.6 µM]

CCN1CCN(C(=O)N[C@@H](C(=O)N[C@@H]2C(=O)N3C(C(=O)O)=C(CSc4nnnn4C)CS[C@H]23)c2ccc(O)cc2)C(=O)C1=O
Potency [1]: inactive | Potency [2]: inactive | Potency [3]: inactive

CCCCCCCCCOC(=O)c1ccccc1C(=O)OCCCCCCCCC
Potency [1]: inactive | Potency [4]: inactive

NC(=O)n1c(O)c(C(=O)c2cccs2)c2cc(Cl)ccc21
Potency [1]: inactive | Potency [2]: inactive | Potency [3]: inactive

CC(C)C1OCCN1CCOC(=O)NCCCCCCNC(=O)OCCN1CCOC1C(C)C (configuration not stated)
Potency [1]: inactive | Potency [2]: inactive | Potency [3]: inactive

COC(=O)c1ccccc1C(=O)c1ccc(OCCN2CCCCC2)cc1
Potency [1]: inactive | Potency [2]: inactive | Potency [3]: inactive

CO[C@@H]1COCC[C@@H]1N[C@@H]1CC[C@@](C(=O)N2CCc3ncc(C(F)(F)F)cc3C2)(C(C)C)C1
Potency [1]: inactive | Potency [2]: inactive | Potency [3]: inactive

O=S1(=O)CC(Cl)(Cl)C(Cl)(Cl)C1
Potency [1]: 71 µM (active) | Potency [4]: inactive

C[n+]1cc2c3c(ccc2c2ccc4cc5c(cc4c21)OCO5)OCO3
Potency [1]: 10.7 µM (active) | Potency [2]: 16.9 µM (active) | activity change, negative = inhibition [3]: -3.24% [at 23.6 µM]

CCCC(CC)CCCCCCCN (configuration not stated)
Potency [1]: inactive | Potency [2]: inactive | Potency [3]: inactive

CNCCO
Potency [1]: inactive | Potency [4]: inactive

Cc1ccc(C2OC[C@@H]3OC(c4ccc(C)cc4)O[C@H]([C@H](O)CO)[C@@H]3O2)cc1 (some centres not stated)
Potency [1]: inactive | Potency [4]: inactive

CC(C)C(=O)OCC(C)(C)C(O)C(C)C (configuration not stated)
Potency [1]: inactive | Potency [2]: inactive | Potency [3]: inactive

NC1[C@H]2CN(c3nc4c(cc3F)c(=O)c(C(=O)O)cn4-c3ccc(F)cc3F)C[C@@H]12 (some centres not stated)
outcome [1]: inactive | outcome [2]: inactive | outcome [3]: inactive

c1ccc([C@H]2CN3CCSC3=N2)cc1
outcome [1]: inactive | outcome [2]: inactive | outcome [3]: inactive

CN1CC(=O)N2[C@H](c3ccc4c(c3)OCO4)c3[nH]c4ccccc4c3C[C@@H]2C1=O
Potency [1]: 27.5 µM (active) | Potency [2]: inactive | Potency [3]: inactive

N=C1C=CC(=C(c2ccc(N)cc2)c2ccc(N)cc2)C=C1
Potency [1]: inactive | Potency [4]: 39.9 µM (active) | Potency [3]: inactive

N=C(N)c1ccc2cc(OC(=O)c3ccc(N=C(N)N)cc3)ccc2c1
Potency [1]: 27.5 µM (active) | outcome [2]: inactive | outcome [3]: inactive

CCCCCCCCCCCCCCCCCC[N+](C)(C)C
Potency [1]: inactive | Potency [2]: 63.5 µM (active) | Potency [3]: inactive

O=C(c1ccccc1)C1CCCCC1
Potency [1]: inactive | Potency [2]: inactive | Potency [3]: inactive

N[C@@H]1CONC1=O
Potency [1]: inactive | Potency [2]: inactive | Potency [3]: inactive

O=C1C(=O)c2ccccc2C(O)=C1C1CCC(c2ccc(Cl)cc2)CC1 (configuration not stated)
Potency [1]: inactive | Potency [4]: inactive

Cc1ccc(O)c(N)c1
Potency [1]: inactive | Potency [2]: inactive | Potency [3]: inactive

CC(C)(O)C(=O)O
Potency [1]: inactive | Potency [2]: inactive | Potency [3]: inactive

Cc1cc(C)c(C=O)c(C)c1
Potency [1]: inactive | Potency [2]: inactive | Potency [3]: inactive

Cc1cc(CCN2CCN(c3nsc4ccccc34)CC2)cc2c1NC(=O)CC2(C)C
outcome [1]: inactive | outcome [2]: inactive | outcome [3]: inactive

CN(C)CC[C@@H](c1ccc(Br)cc1)c1ccccn1
Potency [1]: inactive | Potency [2]: inactive | Potency [3]: inactive

Cc1cc(C(C#N)c2ccc(Cl)cc2)c(Cl)cc1NC(=O)c1cc(I)cc(I)c1O (configuration not stated)
outcome [5]: inactive | Potency [1]: inactive | Potency [2]: inactive | Potency [3]: inactive

CCCCCCCC/C=C/C(=O)O
Potency [1]: inactive | Potency [2]: inactive | Potency [3]: inactive

O[C@@H](CNC[C@H](O)[C@H]1CCc2cc(F)ccc2O1)[C@@H]1CCc2cc(F)ccc2O1
Potency [1]: inactive | Potency [2]: inactive | Potency [3]: inactive

C[C@@H]1C[C@H]2[C@@H]3CCC4=CC(=O)C=C[C@]4(C)[C@@]3(F)[C@@H](O)C[C@]2(C)[C@@]1(O)C(=O)CO
Potency [1]: inactive | Potency [4]: inactive | Potency [3]: inactive

CC[C@H]1O[C@]2(CC[C@@H]1C)C[C@@H]1C[C@@H](C/C=C(\C)C[C@@H](C)/C=C/C=C3\CO[C@@H]4[C@H](O)C(C)=C[C@@H](C(=O)O1)[C@]34O)O2
Potency [1]: inactive | Potency [4]: inactive | Potency [3]: inactive

CC1CCCCN1CCCOC(=O)c1ccc(OC2CCCCC2)cc1 (configuration not stated)
Potency [1]: 17.4 µM (active) | Potency [4]: 12.3 µM (active) | Potency [3]: inactive

CNc1ccc(O)cc1
Potency [1]: 22.4 µM (active) | Potency [4]: 31.7 µM (active) | Potency [3]: inactive

NC(=O)c1ncn([C@@H]2O[C@H](CO)[C@@H](O)[C@H]2O)c1N
Potency [1]: inactive | Potency [4]: inactive | Potency [3]: inactive

CCCCCCCCCCCCCCCC(=O)OC/C=C(C)/C=C/C=C(C)/C=C/C1=C(C)CCCC1(C)C
Potency [1]: inactive | Potency [4]: inactive | Potency [3]: inactive

C=CC/C=C/C/C=C/C/C=C/C
Potency [1]: inactive | Potency [4]: inactive | Potency [3]: inactive

c1ccc(C[P+](c2ccccc2)(c2ccccc2)c2ccccc2)cc1
Potency [1]: 71 µM (active) | Potency [4]: 12.6 µM (active) | Potency [3]: inactive

CN1CCN(c2ccccc2/C=C2\SCCN(c3ccc(Cl)c(Cl)c3)C2=O)CC1
Potency [1]: inactive | Potency [4]: 39.9 µM (active) | Potency [3]: inactive

C=COCC1CCC(COC=C)CC1 (configuration not stated)
Potency [1]: inactive | Potency [4]: inactive | Potency [3]: inactive

O=C(O)CNC(=O)CNC(=O)CNC(=O)CSC(=O)c1ccccc1
Potency [1]: inactive | Potency [4]: inactive | Potency [3]: inactive

CCOC(=N)CC(=O)OCC
Potency [1]: inactive | Potency [4]: inactive | Potency [3]: inactive

CCC(O)CO (configuration not stated)
Potency [1]: inactive | Potency [4]: inactive | Potency [3]: inactive
